In PubChem BioAssay (NCI):
Compounds without any hit were thinned out: in the full panel of roughly 83,000, 20% have a hit.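 Method: cells in 96-well plates; compound added at one concentration; 48 h incubation; percent growth measured; values under 10 scored active.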 Calls of active or inactive are those of the source.

Legend:
Experiment in all cases: NCI-60 one-dose screen, 48 h (100 = growth as untreated, 0 = no growth, -100 = all killed)
HCT-15 colon = details: 10 µM
SNB-75 CNS = details: 10 µM
SNB-19 CNS = details: 10 µM
U251 CNS = details: 10 µM
PC-3 prostate = details: 10 µM
SK-MEL-5 melanoma = details: 10 µM
UACC-62 melanoma = details: 10 µM unless noted
LOX IMVI melanoma = details: 10 µM
SK-MEL-28 melanoma = details: 10 µM
HT29 colon = details: 10 µM

Measured: growth

Oc1ccccc1O
inactive: HCT-15 colon 95.6% | SNB-75 CNS 89.4% | SNB-19 CNS 80.2% | U251 CNS 82.7% | PC-3 prostate 87.4% | SK-MEL-5 melanoma 89.3% | UACC-62 melanoma 86.8% | LOX IMVI melanoma 85.3% | SK-MEL-28 melanoma 101%

Clc1ccc(-c2nnc(-c3cccc4ccccc34)o2)cc1
inactive: HCT-15 colon 80.1% | HT29 colon 89.3% | U251 CNS 90.2% | PC-3 prostate 82.4% | SK-MEL-5 melanoma 93.7% | LOX IMVI melanoma 84.2% | SK-MEL-28 melanoma 107%

O=c1[nH]n(-c2ccccc2)c(=O)cc1Cl
inactive: HCT-15 colon 120% | SNB-75 CNS 95.2% | SNB-19 CNS 98.9% | U251 CNS 109% | PC-3 prostate 97.3% | SK-MEL-5 melanoma 102% | UACC-62 melanoma 87.3% | LOX IMVI melanoma 96% | SK-MEL-28 melanoma 117%

O=c1c2ccccc2c(Br)c(Br)c2ccccc12
active: LOX IMVI melanoma 3.1%
inactive: HCT-15 colon 98% | SNB-75 CNS 119% | SNB-19 CNS 101% | U251 CNS 91% | PC-3 prostate 95.7% | SK-MEL-5 melanoma 109% | UACC-62 melanoma 95.6% | SK-MEL-28 melanoma 106%

N#Cc1ccc(NC(=O)Nc2cccc(C#N)c2)cc1
inactive: HCT-15 colon 67.4% | SNB-75 CNS 97.8% | SNB-19 CNS 103% | U251 CNS 91.8% | PC-3 prostate 57.3% | SK-MEL-5 melanoma 81.8% | UACC-62 melanoma 93.7% | LOX IMVI melanoma 91.6% | SK-MEL-28 melanoma 108%

COc1cc(C(=O)N/N=C/c2cccc([N+](=O)[O-])c2)cc(OC)c1OC
inactive: HCT-15 colon 52.1% | SNB-75 CNS 29.5% | SNB-19 CNS 69.7% | U251 CNS 55.6% | PC-3 prostate 67.5% | SK-MEL-5 melanoma 19% | UACC-62 melanoma 50.5% | SK-MEL-28 melanoma 62.1%

COc1ccc(C2OC(N)=C(O)C2=O)cc1OC (centres undefined)
inactive: HCT-15 colon 101% | HT29 colon 108% | U251 CNS 111% | PC-3 prostate 97.2% | SK-MEL-5 melanoma 102% | UACC-62 melanoma 93.7% | LOX IMVI melanoma 102% | SK-MEL-28 melanoma 105%

CC1CCCCN1C(=S)Nc1ccc(S(=O)(=O)N2CCCCC2)cc1 (centres undefined)
inactive: HCT-15 colon 99.2% | SNB-75 CNS 129% | SNB-19 CNS 109% | U251 CNS 95.7% | PC-3 prostate 83% | SK-MEL-5 melanoma 103% | UACC-62 melanoma 95.6% | LOX IMVI melanoma 105% | SK-MEL-28 melanoma 98.6%

CN(C)c1ccc(CNC(C(=O)c2ccccc2)c2ccccc2)cc1 (centres undefined)
inactive: HCT-15 colon 96.9% | SNB-75 CNS 90.4% | SNB-19 CNS 107% | U251 CNS 94.1% | PC-3 prostate 85.7% | SK-MEL-5 melanoma 56.2% | UACC-62 melanoma 99.2% | LOX IMVI melanoma 95.1% | SK-MEL-28 melanoma 94.2%

CN(C)/N=C/c1ccccc1O
inactive: HCT-15 colon 100% | SNB-75 CNS 87.8% | SNB-19 CNS 97.8% | U251 CNS 95.4% | PC-3 prostate 121% | SK-MEL-5 melanoma 103% | UACC-62 melanoma 98.4% | LOX IMVI melanoma 98.7% | SK-MEL-28 melanoma 111%

CCOc1ccc2[nH]c(=S)sc2c1
inactive: HCT-15 colon 108% | SNB-75 CNS 92% | SNB-19 CNS 103% | U251 CNS 106% | PC-3 prostate 101% | SK-MEL-5 melanoma 101% | UACC-62 melanoma 104% | LOX IMVI melanoma 98.6% | SK-MEL-28 melanoma 109%

O=c1cc(-c2ccccc2)[nH]c2c1CCCC2
active: SNB-75 CNS -7.33% | SK-MEL-5 melanoma 7.3%
inactive: HCT-15 colon 25% | SNB-19 CNS 39.4% | U251 CNS 27.9% | PC-3 prostate 28.5% | UACC-62 melanoma 35.2% | LOX IMVI melanoma 37.4% | SK-MEL-28 melanoma 52.1%

CN(C)CCC(=O)c1ccc(O)cc1
inactive: HCT-15 colon 104% | HT29 colon 105% | U251 CNS 100% | PC-3 prostate 106% | SK-MEL-5 melanoma 99.9% | LOX IMVI melanoma 97.2% | SK-MEL-28 melanoma 110%

Cc1ccccc1N=C(c1ccccc1)C1C(=O)c2ccccc2C1=O
inactive: HCT-15 colon 58.7% | SNB-75 CNS 90% | SNB-19 CNS 97.1% | U251 CNS 87.7% | PC-3 prostate 59.8% | UACC-62 melanoma 63.1% | LOX IMVI melanoma 85.9% | SK-MEL-28 melanoma 89.4%
active: SK-MEL-5 melanoma -0.209%

COS(=O)(=O)c1ccc(Br)cc1
inactive: HCT-15 colon 104% | SNB-75 CNS 89.4% | SNB-19 CNS 98.3% | U251 CNS 89% | PC-3 prostate 93.2% | SK-MEL-5 melanoma 104% | UACC-62 melanoma 85.5% | LOX IMVI melanoma 97.2% | SK-MEL-28 melanoma 98.4%

CCCC(=O)Nc1ccc2c(c1)CN1C(=O)c3ccccc3C1=N2
inactive: HCT-15 colon 98.3% | SNB-75 CNS 104% | SNB-19 CNS 110% | U251 CNS 98.6% | PC-3 prostate 98.6% | SK-MEL-5 melanoma 98.5% | UACC-62 melanoma 100% | LOX IMVI melanoma 105% | SK-MEL-28 melanoma 111%

O=[N+]([O-])c1ccc(CO)cc1
inactive: HCT-15 colon 98% | SNB-75 CNS 108% | SNB-19 CNS 105% | U251 CNS 105% | PC-3 prostate 97.2% | SK-MEL-5 melanoma 101% | UACC-62 melanoma 99.1% | LOX IMVI melanoma 99.2% | SK-MEL-28 melanoma 112%

COc1cc2c(cc1O)CC[C@@H]1C2CC[C@@]2(C)C1CC[C@@H]2O (some centres undefined)
active: SNB-75 CNS 3.42% | SK-MEL-5 melanoma -22.1%
inactive: HCT-15 colon 29.9% | SNB-19 CNS 28.9% | U251 CNS 33.5% | PC-3 prostate 19.7% | UACC-62 melanoma 22.2% | LOX IMVI melanoma 48%

Cc1cc(OCCO)cc(C)c1Cl
inactive: HCT-15 colon 97.6% | SNB-75 CNS 124% | SNB-19 CNS 106% | U251 CNS 110% | PC-3 prostate 97.2% | SK-MEL-5 melanoma 112% | UACC-62 melanoma 95.7% | LOX IMVI melanoma 98% | SK-MEL-28 melanoma 118%

CCC(C)(C)C1CCC(O)CC1 (centres undefined)
inactive: HCT-15 colon 88.9% | SNB-75 CNS 100% | SNB-19 CNS 100% | U251 CNS 107% | PC-3 prostate 99.2% | SK-MEL-5 melanoma 97.8% | UACC-62 melanoma 98.2% | LOX IMVI melanoma 91.1% | SK-MEL-28 melanoma 114%

C/C(=C\c1cc(Cl)ccc1OCC(=O)O)[N+](=O)[O-]
inactive: HCT-15 colon 101% | SNB-75 CNS 112% | SNB-19 CNS 117% | U251 CNS 102% | PC-3 prostate 96.2% | SK-MEL-5 melanoma 111% | UACC-62 melanoma 109% | LOX IMVI melanoma 88.6% | SK-MEL-28 melanoma 118%

COC(=O)Nc1nc2ccc(C(=O)c3ccc(F)cc3)cc2[nH]1
inactive: SNB-75 CNS 31% | SNB-19 CNS 33.5% | U251 CNS 14.3% | SK-MEL-5 melanoma 13.6% | UACC-62 melanoma 36% | LOX IMVI melanoma 28.4% | SK-MEL-28 melanoma 54.2%
active: HCT-15 colon 5.81% | PC-3 prostate 2.25%

O=S(=O)(O)CC(O)CN1CCN(CCO)CC1 (centres undefined)
inactive: HCT-15 colon 102% | SNB-75 CNS 102% | SNB-19 CNS 115% | U251 CNS 106% | PC-3 prostate 81.1% | SK-MEL-5 melanoma 107% | UACC-62 melanoma 117% | LOX IMVI melanoma 96.8% | SK-MEL-28 melanoma 117%

CCOC(=O)C1=C(C)NC(=O)NC1c1cccs1 (centres undefined)
inactive: HCT-15 colon 103% | SNB-75 CNS 103% | SNB-19 CNS 113% | U251 CNS 109% | PC-3 prostate 102% | SK-MEL-5 melanoma 104% | UACC-62 melanoma 115% | LOX IMVI melanoma 101% | SK-MEL-28 melanoma 106%

CN(C)c1ccc(S(=O)(=O)O)cc1
inactive: HCT-15 colon 102% | SNB-75 CNS 96.3% | SNB-19 CNS 109% | U251 CNS 108% | PC-3 prostate 88.9% | SK-MEL-5 melanoma 98.9% | UACC-62 melanoma 108% | LOX IMVI melanoma 102% | SK-MEL-28 melanoma 110%

O=c1[nH]cc(Cl)cc1O
inactive: HCT-15 colon 64.4% | SNB-75 CNS 93.1% | SNB-19 CNS 105% | U251 CNS 88.6% | PC-3 prostate 82.2% | SK-MEL-5 melanoma 86.6% | UACC-62 melanoma 40.5% | LOX IMVI melanoma 65.5% | SK-MEL-28 melanoma 105%

CCN(CC)c1ccc2nc3ccc(=[N+](CC)CC)cc-3oc2c1
active: SNB-75 CNS 1.61% | SNB-19 CNS -1.56% | U251 CNS -13.9% | PC-3 prostate 4.1% | SK-MEL-5 melanoma -53.4% | UACC-62 melanoma -39.1% | LOX IMVI melanoma -22.7% | SK-MEL-28 melanoma 2.45%
inactive: HCT-15 colon 35.5%

COc1cc(OC)c2ccc(=O)oc2c1
inactive: HCT-15 colon 96.4% | SNB-75 CNS 85.3% | SNB-19 CNS 99% | U251 CNS 98.8% | PC-3 prostate 100% | SK-MEL-5 melanoma 107% | UACC-62 melanoma 95.5% | LOX IMVI melanoma 96.6% | SK-MEL-28 melanoma 115%

O=c1cc2oc3cc(O)c(O)cc3c(-c3ccccc3O)c-2cc1O
inactive: HCT-15 colon 91.7% | SNB-75 CNS 62.9% | SNB-19 CNS 72.5% | U251 CNS 58.4% | PC-3 prostate 73.9% | SK-MEL-5 melanoma 74.2% | UACC-62 melanoma 80.5% | LOX IMVI melanoma 64.8% | SK-MEL-28 melanoma 81.6%

Oc1ccc(O)cc1
inactive: HCT-15 colon 101% | SNB-75 CNS 102% | SNB-19 CNS 115% | U251 CNS 99.1% | PC-3 prostate 89.2% | UACC-62 melanoma 103% | LOX IMVI melanoma 92.6% | SK-MEL-28 melanoma 112%

C#CC(C)(O)c1ccc(Cl)cc1 (centres undefined)
active: UACC-62 melanoma -18.6%
inactive: HT29 colon 102% | SNB-75 CNS 98.8% | SNB-19 CNS 106% | U251 CNS 97.8% | PC-3 prostate 96.6% | SK-MEL-5 melanoma 101% | LOX IMVI melanoma 94.5% | SK-MEL-28 melanoma 110%

CCS(=O)(=O)c1cc(=O)[nH]c(=O)[nH]1
inactive: HCT-15 colon 109% | SNB-19 CNS 102% | U251 CNS 93.8% | PC-3 prostate 124% | SK-MEL-5 melanoma 93.2% | LOX IMVI melanoma 101% | SK-MEL-28 melanoma 98.9%

CCN(CC)CCCC(C)Nc1ccnc(/C=C/c2ccc(Cl)cc2)c1 (centres undefined)
inactive: SNB-19 CNS 53.6% | PC-3 prostate 45.5%
active: HCT-15 colon -33.4% | SNB-75 CNS -49.3% | U251 CNS -58.1% | SK-MEL-5 melanoma -96.7% | UACC-62 melanoma -55.8% | SK-MEL-28 melanoma -87.5%

O=C(CS)Nc1ccc2ccccc2c1
inactive: HCT-15 colon 75.9% | SNB-19 CNS 101% | U251 CNS 98% | PC-3 prostate 70% | SK-MEL-5 melanoma 91.9% | UACC-62 melanoma 94.1% | LOX IMVI melanoma 86.7% | SK-MEL-28 melanoma 102%
